From PubChem BioAssay (EPA / NIEHS) come the findings set out here.

Calls of active or inactive are those of the source. The calls were made as follows: active = hit-call score of the fitted dose curve at least 0.9, where 1 is the maximum; inactive = score below 0.9.

One may read the AC50 as the concentration at which the activity in the assay is half-maximal.

A short description of assay [1]: APR_HepG2_P-H2AX_72hr: Apredica 72-hour HepG2 Assay for H2AX Phosphorylation (AID 2282916).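 Also: phospho-histone H2A.x immunostain intensity per cell marking DNA damage.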 The conditions noted are these: imaging, actives raise or lower the signal. In outline: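 Phospho-H2A.x imaging endpoint in HepG2 after 72 hr compound exposure (0.39–200 uM, duplicate wells). Activity derived by bidirectional curve fitting with DMSO as baseline.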
Assay [2] can be described thus: APR_HepG2_MitoMembPot_72hr: Apredica 72-hour HepG2 Assay for Mitochondrial Membrane Potential (AID 2282917). The following applies: imaging, actives raise or lower the signal. In outline:
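HepG2 cells dosed 72 hr with compound at 0.39–200 uM in duplicate, 0.5% v/v DMSO final. Mitochondria stained with 250 nM MitoTracker Red CMXRos for 30 min before formaldehyde fixation, imaged by high-content fluorescence; bidirectional fit versus DMSO.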

Assay [3] in a line: APR_HepG2_MitoticArrest_72hr: Apredica 72-hour HepG2 Assay for Mitotic Arrest (AID 2282918). The following applies: high-content imaging, actives raise or lower the signal. The gist of the method:
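Read-out is phospho-histone H3 immunofluorescence with Hoechst nuclear segmentation, imaged at 20x. Human HepG2 liver cells received ten concentrations (0.39–200 uM, final DMSO 0.5% v/v) for 72 hr before fixation. Gain or loss of signal was fitted relative to DMSO.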

A short description of assay [4]: APR_HepG2_MicrotubuleCSK_72hr: Apredica 72-hour HepG2 Assay for Microtubule CSK Stabilty (AID 2282919). The conditions noted are these: HepG2 microtubule cytoskeleton, high-content imaging, actives raise or lower the signal. The gist of the method:
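HepG2, 72 hr cmpd exposure, 0.39–200 uM (10 pts, duplicate), 0.5% DMSO. 3.7% formaldehyde fix, 0.5% Triton perm, anti-alpha-tubulin/Cy5 plus Hoechst. HCS fluorescence intensity; bidirectional fit vs DMSO baseline; taxol as positive control.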

Assay [5] is described as follows: APR_HepG2_P-H2AX_24hr: Apredica 24-hour HepG2 Assay for H2AX Phosphorylation (AID 2282920). The following applies: high-content imaging, actives raise or lower the signal. The gist of the method: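 HepG2, 24 hr, cpd 0.39–200 uM (10 conc, duplicate), DMSO 0.5% v/v final. Fix 3.7% formaldehyde, Triton X-100 permeabilize, anti-phospho-H2A.x 1:200 + Hoechst 2 ug/mL. Imaged, bidirectional fit vs DMSO.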

Assay [6] can be described thus: APR_HepG2_StressKinase_72hr: Apredica 72-hour HepG2 Assay for Stress Kinase (AID 2282921). The following applies: HepG2 stress kinase (phospho-c-Jun) imaging, actives raise or lower the signal. In outline:
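Stress kinase signal reflects nuclear phospho-c-Jun staining in fixed, permeabilized cells exposed 72 h to compound at 0.39–200 uM; DMSO-normalized, fitted for increases or decreases.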

Assay [7] in a line: APR_HepG2_StressKinase_24hr: Apredica 24-hour HepG2 Assay for Stress Kinase (AID 2282922). The conditions noted are these: HepG2 stress kinase (phospho-c-Jun) imaging, actives raise or lower the signal. The gist of the method:
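Read-out: phospho-c-Jun immunofluorescence (Cy3 secondary) quantified by high-content imaging at 20x, nuclei defined by Hoechst 33342. Human HepG2 liver cells dosed 24 hr, 0.39–200 uM, DMSO 0.5% v/v; gain or loss of signal fitted relative to DMSO.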

Assay [8] can be described thus: APR_HepG2_p53Act_72hr: Apredica 72-hour HepG2 Assay for p53 Activation (AID 2282923).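 Also: average cellular p53 protein immunofluorescence intensity in HepG2 cells.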 The conditions noted are these: high-content imaging, actives raise or lower the signal. In outline: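 Fixed-cell p53 staining (sheep primary, Cy5 secondary) measured by fluorescence imaging following 72 hr treatment at 0.39–200 uM in 0.5% DMSO; DMSO served as negative control and baseline.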

A short description of assay [9]: APR_HepG2_MitoMass_72hr: Apredica 72-hour HepG2 Assay for Mitochondrial Mass (AID 2282924).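 Also: MitoTracker Red CMXRos stain intensity per cell imaged as mitochondrial mass.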 The following applies: high-content imaging, actives raise or lower the signal. The gist of the method:
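Read-out: MitoTracker Red fluorescence intensity from automated imaging (20x, six fields per well) in human HepG2 liver cells. Dosing ran 72 hr, 0.39–200 uM, 0.5% DMSO; bidirectional curve fitting versus DMSO baseline.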

The nature of assay [10]: APR_HepG2_NuclearSize_72hr: Apredica 72-hour HepG2 Assay for Nuclear Size (AID 2282925). The conditions noted are these: high-content imaging, actives raise or lower the signal. In outline:
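Read-out: nuclear diameter from Hoechst 33342 images (ArrayScan, 20x, six fields/well), via cell-cycle image analysis. HepG2 were dosed 0.39–200 uM for 72 hr in 0.5% DMSO. Bidirectional fit relative to DMSO.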

Take `COC(=O)c1c(Cl)c(Cl)c(C(=O)OC)c(Cl)c1Cl`: the outcome in [1], in assay [2], in assay [3], in assay [4], in assay [5] and in assay [6] was inactive. Moreover, the compound was classed as inactive in [7], in assay [8], in [9] and in assay [10].
Regarding `Cc1[nH]cnc1C[C@H]1CCc2c(C)c3ccccc3n2C1=O`, the AC50 was 89 µM (active) in assay [1]; 98.8 µM (active) in assay [3]; 92.8 µM (active) in [5]; 65 µM (active) in assay [6]; 100 µM (active) in assay [7]; 95 µM (active) in assay [8]. Further, the AC50 in assay [9] is 24.4 µM (active). Also, the compound was classed as inactive in assay [2], in [4] and in [10].
As for `CN(C)c1ccc(N=NS(=O)(=O)O)cc1`, the call in [1], in [2], in assay [3], in assay [4], in [5] and in assay [6] was inactive. Moreover, the result in [7], in assay [9] and in assay [10] was inactive. Also, the AC50 in assay [8] was 57 µM (active).
As for `Cc1ccc(C)c(O)c1`, the compound was called inactive in assay [1], in [2], in assay [3], in assay [4], in assay [5] and in [6]. For the same compound, the result in assay [7], in [8], in [9] and in assay [10] was inactive.
For the compound `O=C(O)c1cc(N=Nc2ccc(S(=O)(=O)Nc3ccccn3)cc2)ccc1O`, the outcome in assay [1], in assay [3], in assay [4], in [5], in [6] and in assay [7] was inactive. For the same compound, the compound was called inactive in assay [8], in assay [9] and in assay [10]. In addition, the AC50 in [2] was 88.8 µM (active).
With `CCn1nc(Cc2ccccc2)cc1C1CCN(C[C@H]2C[C@H](N(C)[C@@H](C(=O)O)C(C)C)C[C@@H]2c2cccc(F)c2)CC1`, the call in assay [1], in assay [2], in assay [4], in assay [5], in assay [6] and in [7] was inactive. Moreover, the call in assay [8], in assay [9] and in assay [10] was inactive. Moreover, in [3], the AC50 was 113 µM (active).
Consider `CC(=O)OCCC(C)C`, for which the call in assay [1], in [2], in assay [3], in assay [4], in [5] and in assay [6] was inactive. The compound was called inactive in assay [7], in [8], in assay [9] and in assay [10].
Turning to `NC(=O)NO`, the outcome in [1], in assay [2], in assay [3], in [4], in [5] and in [6] was inactive. Also, the compound was called inactive in assay [7], in [8], in assay [9] and in assay [10].
Regarding `CC(=O)OC[C@H]1O[C@@](COC(C)=O)(O[C@H]2O[C@H](COC(C)=O)[C@@H](OC(C)=O)[C@H](OC(C)=O)[C@H]2OC(C)=O)[C@@H](OC(C)=O)[C@@H]1OC(C)=O`, the compound was called inactive in [1], in [2], in [3], in assay [4], in assay [5] and in assay [6]. Further, the compound was called inactive in [7], in assay [8], in [9] and in [10].
`CCC(C)(C)C(=O)O[C@H]1C[C@@H](C)C=C2C=C[C@H](C)[C@H](CC[C@@H]3C[C@@H](O)CC(=O)O3)[C@H]21`: the AC50 in assay [1] was 58.8 µM (active); in assay [3] it was 2.62 µM (active); in assay [5], 73.8 µM (active); in assay [6], 100 µM (active); in assay [7], 115 µM (active); in assay [8] it was 29.6 µM (active). For the same compound, the AC50 in assay [9] was 0.559 µM (active). Further, the call in assay [2], in [4] and in assay [10] was inactive.
As for `CCOC(=O)c1ccc(C2CCC(NC[C@H](O)COc3ccc(O)c(NS(C)(=O)=O)c3)CC2)cc1` (stereo not given in full), the AC50 in assay [1] was 14 µM (active); in [3], 20.3 µM (active); in [4], 41.9 µM (active); in assay [5] it was 40 µM (active); in assay [7], 28.3 µM (active); in [8] it was 14.5 µM (active). Further, the AC50 in assay [10] is 22.7 µM (active). Moreover, the outcome in assay [2], in assay [6] and in assay [9] was inactive.
For the compound `O=C(O)c1cccc(N(Cc2cccnc2)c2ccc(OC(F)F)c(OC(F)F)c2)c1`, the AC50 in [1] is 6.52 µM (active); in [3], 4.04 µM (active); in assay [5], 30.8 µM (active); in [6], 15.4 µM (active); in assay [8] it was 4.01 µM (active); in [10] it was 17.4 µM (active). The outcome in assay [2], in [4], in [7] and in [9] was inactive.
As to `On1ccccc1=S`, the outcome in [1], in [2], in assay [4], in assay [5], in assay [7] and in [9] was inactive. The AC50 in [3] was 21.5 µM (active); in assay [6] it was 5.96 µM (active); in assay [8] it was 8.59 µM (active); in assay [10], 3.98 µM (active).
With `O=C1OC(=O)C2C3C=CC(C3)C12` (stereo not given), the compound was classed as inactive in [1], in [2], in [3], in assay [4], in assay [5] and in assay [6]. For the same compound, the compound was classed as inactive in assay [7], in assay [8], in assay [9] and in assay [10].
